Measurements taken from ChEMBL document CHEMBL4513216, “Probing the Open Global Health Chemical Diversity Library for Multistage-Active Starting Points for Next-Generation Antimalarials” (ACS Infect Dis, 2020).
The campaign covered roughly 69,000 compounds. About 8,600 (12%) showed an effect of 50% or more. This excerpt belongs to a sample that is enriched for strong results.

Test system: Plasmodium berghei
Experiment: Screen against P. berghei liver stage (PbLuc), transformed with Luciferase, at 10uM
Format: functional, HepG2
Settings: tested at 10 uM

Compound	INHIBITION [%]
O=C(Nc1nncs1)NC1CCN(Cc2ccccc2)C1 (stereo unspecified)	12.433
O=C(Cc1cccnc1)N1CCC2(CCN(C3CCOC3)CC2)C1 (stereo unspecified)	-1.83
Cc1cc(NCCO)nc2[nH]nc(N)c12	26.7
COc1cc(-c2cc(C3CCOC3)c(C#N)c(N)n2)ccc1O (stereo unspecified)	53
CC(=O)NCc1nnc2n1CCN(Cc1cccs1)C2	76.2
O=C(O)c1nnn(-c2ccc(C(F)(F)F)cc2)c1-c1ccncc1	18.4
COc1c(C2CCCN2C(=O)c2cnccn2)c(C)nn1C (stereo unspecified)	5.7
CCC(NCCn1cccn1)C(=O)Nc1cc(C)on1 (stereo unspecified)	36.5
c1ccc(-c2noc(CNC3CCCN(c4cccnn4)C3)n2)nc1 (stereo unspecified)	45.4
CC(=O)N1N=C(c2ccco2)OC1C(=O)NCC(C)C (stereo unspecified)	-4.32
CCCOc1ccccc1C(N)CC(C)C (stereo unspecified)	80.9
CCCS(=O)(=O)N1C[C@@H](OCc2ccncc2)[C@H]2OCCC[C@H]21	-7.2
c1ccc(NC[C@@H]2CCC[C@@H]3CN(c4ncccn4)C[C@@H]32)nc1	48.4
Cn1cc(NS(=O)(=O)c2ccc(OC(F)(F)F)cc2)ccc1=O	84.6
c1cncc(CN2CCC(c3ccnc4nccn34)C2)c1 (stereo unspecified)	19.99
CNC(=O)COc1ccccc1CNC1CCc2nc(C)nn2C1 (stereo unspecified)	-24.4

Compound	INHIBITION [%]
CCN(CC)S(=O)(=O)NCC1Cc2ccccc2O1 (stereo unspecified)	7.65
Cc1cccc(CN2CCS(=O)(=O)[C@@H]3CCN(S(C)(=O)=O)CC[C@@H]32)n1	39.3
CC(=O)N1CCCC(C(=O)NCCc2ccc(F)c(Br)c2)C1 (stereo unspecified)	9.72
COc1cccc(OC)c1OCCN1C(=O)CCNC1=O	25.8
C=C(C)COc1ccccc1CNC(CC)c1ccnn1C (stereo unspecified)	36.7
O=C(CN(Cc1cccnc1)CC1CCCO1)Nc1ccc(F)cc1 (stereo unspecified)	21.6
COc1ccccc1OCC(=O)NS(=O)(=O)c1cc(F)ccc1F	5.14
O=S(=O)(NCc1ccccc1Cn1cncn1)N1CCCCC1	25.1
NC(=O)NC(=O)C(c1ccccc1)N1CCN(Cc2ccc(Cl)s2)CC1 (stereo unspecified)	50.4
COc1ccc(CNC(=O)N2CCN(C)[C@@H]3CS(=O)(=O)C[C@@H]32)cc1	0.891
Cc1noc(C2CCCN(C(=O)c3cncc(Br)c3)C2)n1 (stereo unspecified)	-27.8
CC(NC(=O)c1ccnc(C2CC2)n1)C1(N2CCOCC2)CCCC1 (stereo unspecified)	-20.3
Cc1nnn2c1COCC(CNC(=O)c1ccc[nH]1)C2 (stereo unspecified)	26.5
CC(C)c1nc(C2CCCN2Cc2ccccc2C#N)no1 (stereo unspecified)	22.5
CCc1ccc(CCC(=O)N2CCC(=O)Nc3cccnc32)cc1	70.3
